Experimental data from PubChem BioAssay (NCATS).
Where “and” joins values, the source holds several entries; their conditions need not be identical. Equal entries are not always repeated. Records with an inconclusive call do not appear. Calls of active or inactive are those of the source. The call rests on the fitted dose curve; in most records, active means well fitted inhibition curve with a large enough effect; inconclusive means small, poorly fitted or top-dose-only effect; inactive means flat fitted curve, though single readings scatter.

What was measured:
CRL-7250 = normal cell line; experiment: Cytotoxic Profiling of Annotated Libraries Using Quantitative High-Throughput Screening (AID 1296008); conditions: Five cell lines viability, CellTiter-Glo ATP luminescence, 48-72 h; max response: hits give low values
In short: (§1)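 Cells exposed to compounds for 48 or 72 hr at 37 degrees Celsius. Viability read as ATP-coupled luminescence with CellTiter-Glo after 10 min at room temperature.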

HEK293 = experiment: as above; conditions: Five cell lines viability, CellTiter-Glo ATP luminescence, 48-72 h; max response: hits give low values
In short: as §1

HaCat [1] = experiment: as above; conditions: Five cell lines viability, CellTiter-Glo ATP luminescence, 48-72 h; max response: hits give low values
In short: as §1

KB-3-1 = experiment: as above; conditions: Five cell lines viability, CellTiter-Glo ATP luminescence, 48-72 h; max response: hits give low values
In short: as §1

NIH3T3 = experiment: as above; conditions: Five cell lines viability, CellTiter-Glo ATP luminescence, 48-72 h; max response: hits give low values
In short: as §1

HEK293T = experiment: qHTS assay to identify novel small-molecules to repurpose for Merkel cell carcinoma treatment (AID 1296009); conditions: MCC and control cell lines, CellTiter-Glo viability, 72 h; series mostly up to 44.8 µM
In short: (§2)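 Dose-response viability screen; 72 hr exposure at 37 degree celsius; CellTiter-Glo added, 10 min room temperature, luminescence read; RLUs scaled between no-cell and DMSO wells.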

HACAT [2] = experiment: as above; conditions: MCC and control cell lines, CellTiter-Glo viability, 72 h; at 44.8 µM (top of the series) unless noted
In short: as §2

MCC-13 = experiment: as above; conditions: MCC and control cell lines, CellTiter-Glo viability, 72 h; series mostly up to 46 µM
In short: as §2
Further: nearly all actives have a fitted effect of over 60% in size.
On the % scale 0 is the no-effect control and ±100 the full control effect.

C[C@H]1[C@H](C)CC[C@]2(C(=O)O)CC[C@]3(C(=O)O)C(=CCC4[C@@]5(C)CC[C@H](O[C@@H]6O[C@H](C)[C@@H](O)[C@H](O)[C@H]6O)C(C)(C)C5CC[C@]43C)[C@H]12 (stereo partly drawn)
inactive: max response (CRL-7250) -5.62% | outcome (HEK293) | max response (HaCat [1]) 2.99% | max response (KB-3-1) 1.93% | outcome (NIH3T3) | Potency (HEK293T)

COC1CC(=O)C23C(=O)NC(CC(C)C)C2C(C)C(C)=CC3/C=C(\C)CCC1O (stereo not drawn)
inactive: outcome (CRL-7250) | outcome (HEK293) | max response (HaCat [1]) -17.4% | max response (KB-3-1) 0.905% | max response (NIH3T3) -0.706% | Potency (HEK293T)

CC1CC(O)C2(C)C(C(=O)O)=CCCC2C1(C)CCc1ccoc1 (stereo not drawn)
inactive: max response (CRL-7250) 0.739% | outcome (HEK293) | outcome (HaCat [1]) | outcome (KB-3-1) | max response (NIH3T3) -2.92% | outcome (HACAT [2]) | Potency (HEK293T)

C/C=C(\C)C(=O)O[C@@H]1CC2[C@@H](CC=C3C[C@@H](O[C@H]4C[C@H](OC)[C@H](O[C@H]5C[C@H](OC)[C@H](O[C@H]6C[C@H](OC)[C@H](O[C@H]7C[C@@H](OC)[C@H](O[C@@H]8O[C@H](CO)[C@@H](O)[C@H](O)[C@H]8O)[C@@H](C)O7)[C@@H](C)O6)[C@@H](C)O5)[C@@H](C)O4)CC[C@@]32C)[C@@]2(O)CC[C@H](C(C)=O)[C@@]12C (stereo partly drawn)
inactive: max response (CRL-7250) 2.31% | outcome (HEK293) | outcome (HaCat [1]) | max response (KB-3-1) -8.02% | max response (NIH3T3) 0.771% | outcome (HACAT [2]) inactive [at 9.27 µM] | outcome (HEK293T) inactive [at 9.27 µM]

O=C(OCc1cccc(O)c1O[C@@H]1O[C@H](CO)[C@@H](O)[C@H](O)[C@H]1O)C1(O)C(=O)C2C=CC1C1C=CC(=O)C(O)(C(=O)OCc3cccc(O)c3O[C@@H]3O[C@H](CO)[C@@H](O)[C@H](O)[C@H]3O)C21 (stereo partly drawn)
inactive: max response (CRL-7250) -8.04% | outcome (HEK293) | outcome (HaCat [1]) | outcome (KB-3-1) | max response (NIH3T3) 3.82% | outcome (HACAT [2]) inactive [at 9.27 µM] | outcome (HEK293T) inactive [at 9.27 µM]

COc1ccc([C@H]2Cc3cccc(O)c3C(=O)O2)cc1
inactive: max response (CRL-7250) -7.43% | outcome (HEK293) | outcome (HaCat [1]) | max response (KB-3-1) 9.62% | outcome (NIH3T3) | outcome (HACAT [2]) | Potency (HEK293T)

CC(=O)OC(C)OC(=O)C(C)c1ccc(-c2ccccc2)c(F)c1 (stereo not drawn)
inactive: max response (CRL-7250) -4.19% | max response (HEK293) -11.4% | outcome (HaCat [1]) | max response (KB-3-1) 1.74% and -23.2% | outcome (NIH3T3) | outcome (HACAT [2]) | outcome (MCC-13)

C=C1C(=O)OC2/C=C(\C)CC/C=C(\C(=O)O)CC/C=C(\C)CCC12 (stereo not drawn)
inactive: outcome (CRL-7250) | outcome (HEK293) | outcome (HaCat [1]) | max response (KB-3-1) 5.52% | max response (NIH3T3) 2.63% | outcome (HACAT [2]) | Potency (HEK293T)

CC1C(=O)CC2C3C(O)CC(C(=O)O)C12CC3(C)C (stereo not drawn)
inactive: outcome (CRL-7250) | outcome (HEK293) | outcome (HaCat [1]) | max response (KB-3-1) 3.18% | outcome (NIH3T3) | outcome (HACAT [2]) | Potency (HEK293T)

O=C(CCCCc1ccc2ccccc2c1)C(F)(F)F
inactive: max response (CRL-7250) 3.49% | outcome (HEK293) | outcome (HaCat [1]) | max response (KB-3-1) 2.37% | outcome (NIH3T3) | outcome (HACAT [2]) inactive [at 92 µM] | Potency (HEK293T)

C=CC1(C)C=C2C(=O)CC3C(C)(C)CCCC3(C(=O)O)C2(O)CC1 (stereo not drawn)
inactive: outcome (CRL-7250) | outcome (HEK293) | outcome (HaCat [1]) | outcome (KB-3-1) | max response (NIH3T3) -3.47% | outcome (HACAT [2]) | Potency (HEK293T)

COC(=O)C1=CO[C@@H](O[C@@H]2O[C@H](COC(=O)/C=C/c3cc(OC)c(O)c(OC)c3)[C@@H](O)[C@H](O)[C@H]2O)[C@@H]2C(CO)=CC[C@H]12
inactive: max response (CRL-7250) -6.59% | outcome (HEK293) | outcome (HaCat [1]) | max response (KB-3-1) 1.62% | max response (NIH3T3) 0.53% | outcome (HACAT [2]) inactive [at 17.4 µM] | Potency (HEK293T)

CC1=CCC2C(C)(CO)CCCC2(CO)C1CO (stereo not drawn)
inactive: outcome (CRL-7250) | outcome (HEK293) | max response (HaCat [1]) -5.9% | outcome (KB-3-1) | outcome (NIH3T3) | Potency (HEK293T)

CCc1cc2c(=O)c(-c3nc4ccccc4s3)coc2c(CN2CCCCC2)c1O
inactive: max response (CRL-7250) 0.116% | outcome (HEK293) | outcome (HaCat [1]) | max response (KB-3-1) -10.9% | max response (NIH3T3) 2.93% | outcome (HACAT [2]) inactive [at 17.4 µM] | Potency (HEK293T)

COC1C2=C(COC2=O)C2(C)CCCC(C)(CO)C2C1OC(=O)c1ccccc1 (stereo not drawn)
inactive: outcome (CRL-7250) | outcome (HEK293) | max response (HaCat [1]) -2.64% | outcome (KB-3-1) | outcome (NIH3T3) | Potency (HEK293T)

C[C@@H]1CC[C@]2(C)C3(C)CC[C@@]2(OC3=O)[C@@]12C[C@H](c1ccoc1)OC2=O
inactive: max response (CRL-7250) -6.81% | outcome (HEK293) | max response (HaCat [1]) -0.0916% | max response (KB-3-1) -4.36% | max response (NIH3T3) -0.649% | Potency (HEK293T)

COCCN(C)Cc1ccc2nc3sc(C(=O)N(C)C4CCCCC4)cn3c2c1
inactive: outcome (CRL-7250) | outcome (HEK293) | max response (HaCat [1]) -3.7% | outcome (KB-3-1) | max response (NIH3T3) -0.706% | Potency (HEK293T)

CCOC(=O)Nc1nc2ccccc2[nH]1
inactive: max response (CRL-7250) 3.6% | outcome (HEK293) | max response (HaCat [1]) -2.18% | max response (KB-3-1) 2.03% | outcome (NIH3T3) | Potency (HEK293T)

COC(=O)C12C(=O)C(C)=C(O)C1(C)C(C)=CC1C34CCC(OC3=O)C(C)(C)C4CCC12C (stereo not drawn)
inactive: max response (CRL-7250) -4.32% | outcome (HEK293) | max response (HaCat [1]) 1.85% | max response (KB-3-1) 6.41% | outcome (NIH3T3) | Potency (HEK293T)

C=CC1(C)C=C2C(O)CC3C(C)(C(=O)O)CCCC3(C)C2CC1 (stereo not drawn)
inactive: outcome (CRL-7250) | outcome (HEK293) | outcome (HaCat [1]) | max response (KB-3-1) 7.58% | max response (NIH3T3) -5.1% | outcome (HACAT [2]) | Potency (HEK293T)

c1nc(NC2CCCCCC2)c2cc(CNC[C@H]3CCCO3)sc2n1
inactive: outcome (CRL-7250) | outcome (HEK293) | max response (HaCat [1]) -3.62% | max response (KB-3-1) -9.77% | max response (NIH3T3) 3.78% | Potency (HEK293T)

CC(=O)OC[C@@]12[C@@H](OC(C)=O)C[C@@H](C)[C@](C)([C@@H]3C[C@H]4C=CO[C@H]4O3)[C@H]1CCC[C@]21CO1
inactive: max response (CRL-7250) 0.841% | outcome (HEK293) | max response (HaCat [1]) 2.97% | outcome (KB-3-1) | max response (NIH3T3) -2.5% | Potency (HEK293T)

COC1=CC(=O)O[C@@H](/C=C/c2ccccc2)[C@@H]1O
inactive: outcome (CRL-7250) | outcome (HEK293) | max response (HaCat [1]) 4.5% | outcome (KB-3-1) | outcome (NIH3T3) | Potency (HEK293T)

CC1CCC2C(C(=O)O)=CC3CC(C)(C)CC132 (stereo not drawn)
inactive: max response (CRL-7250) 3.63% | outcome (HEK293) | max response (HaCat [1]) -7.87% | max response (KB-3-1) 3% | outcome (NIH3T3) | Potency (HEK293T)

CCC(=O)N[C@@H]1Cc2ccccc2[C@H](c2ccccc2)C1
inactive: outcome (CRL-7250) | outcome (HEK293) | max response (HaCat [1]) 0.895% | outcome (KB-3-1) | outcome (NIH3T3) | Potency (HEK293T)

CC(=O)OC1C(O)CC(O[C@@H]2O[C@H](CO)[C@@H](O)[C@H](O)[C@H]2O)C2CCC3C(=O)OC(c4ccoc4)CC3(C)C21 (stereo partly drawn)
inactive: max response (CRL-7250) -4.25% | outcome (HEK293) | max response (HaCat [1]) -6.02% | max response (KB-3-1) 0.494% | outcome (NIH3T3) | Potency (HEK293T)
